Unmarked numbers belong to inactive results.
What follows are targets tested with C#CCNC(=O)CCSSCCC(=O)NCCc1ccc(C=O)c(C=O)c1 (assay: lysine labeling ratio R10:1 (500 µM / 50 µM probe), SILAC-ABPP in living cells; higher = lower intrinsic lysine reactivity toward the probe, active = 2 or less). Conditions: HeLa; probe concentrations 500 vs 50 µM.
Summary of the method: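 Living SILAC light and heavy HeLa cells in PBS at room temperature were treated with an alkyne-tagged, disulfide-linked lysine probe at 50 µM or 500 µM, with forward and reverse label swaps. The mixed lysates were clicked to biotin-azide, digested with trypsin, captured on neutravidin, released with DTT, alkylated and run by LC-MS/MS on a TIMS-TOF Pro. R for each lysine is the filtered median high-probe/low-probe MS1 peptide ratio, taken again as the median over forward and reverse replicates. Any value above 20 is set to 20.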

Sequence of UniProt Q9Y490 (Q9Y490 whole entry): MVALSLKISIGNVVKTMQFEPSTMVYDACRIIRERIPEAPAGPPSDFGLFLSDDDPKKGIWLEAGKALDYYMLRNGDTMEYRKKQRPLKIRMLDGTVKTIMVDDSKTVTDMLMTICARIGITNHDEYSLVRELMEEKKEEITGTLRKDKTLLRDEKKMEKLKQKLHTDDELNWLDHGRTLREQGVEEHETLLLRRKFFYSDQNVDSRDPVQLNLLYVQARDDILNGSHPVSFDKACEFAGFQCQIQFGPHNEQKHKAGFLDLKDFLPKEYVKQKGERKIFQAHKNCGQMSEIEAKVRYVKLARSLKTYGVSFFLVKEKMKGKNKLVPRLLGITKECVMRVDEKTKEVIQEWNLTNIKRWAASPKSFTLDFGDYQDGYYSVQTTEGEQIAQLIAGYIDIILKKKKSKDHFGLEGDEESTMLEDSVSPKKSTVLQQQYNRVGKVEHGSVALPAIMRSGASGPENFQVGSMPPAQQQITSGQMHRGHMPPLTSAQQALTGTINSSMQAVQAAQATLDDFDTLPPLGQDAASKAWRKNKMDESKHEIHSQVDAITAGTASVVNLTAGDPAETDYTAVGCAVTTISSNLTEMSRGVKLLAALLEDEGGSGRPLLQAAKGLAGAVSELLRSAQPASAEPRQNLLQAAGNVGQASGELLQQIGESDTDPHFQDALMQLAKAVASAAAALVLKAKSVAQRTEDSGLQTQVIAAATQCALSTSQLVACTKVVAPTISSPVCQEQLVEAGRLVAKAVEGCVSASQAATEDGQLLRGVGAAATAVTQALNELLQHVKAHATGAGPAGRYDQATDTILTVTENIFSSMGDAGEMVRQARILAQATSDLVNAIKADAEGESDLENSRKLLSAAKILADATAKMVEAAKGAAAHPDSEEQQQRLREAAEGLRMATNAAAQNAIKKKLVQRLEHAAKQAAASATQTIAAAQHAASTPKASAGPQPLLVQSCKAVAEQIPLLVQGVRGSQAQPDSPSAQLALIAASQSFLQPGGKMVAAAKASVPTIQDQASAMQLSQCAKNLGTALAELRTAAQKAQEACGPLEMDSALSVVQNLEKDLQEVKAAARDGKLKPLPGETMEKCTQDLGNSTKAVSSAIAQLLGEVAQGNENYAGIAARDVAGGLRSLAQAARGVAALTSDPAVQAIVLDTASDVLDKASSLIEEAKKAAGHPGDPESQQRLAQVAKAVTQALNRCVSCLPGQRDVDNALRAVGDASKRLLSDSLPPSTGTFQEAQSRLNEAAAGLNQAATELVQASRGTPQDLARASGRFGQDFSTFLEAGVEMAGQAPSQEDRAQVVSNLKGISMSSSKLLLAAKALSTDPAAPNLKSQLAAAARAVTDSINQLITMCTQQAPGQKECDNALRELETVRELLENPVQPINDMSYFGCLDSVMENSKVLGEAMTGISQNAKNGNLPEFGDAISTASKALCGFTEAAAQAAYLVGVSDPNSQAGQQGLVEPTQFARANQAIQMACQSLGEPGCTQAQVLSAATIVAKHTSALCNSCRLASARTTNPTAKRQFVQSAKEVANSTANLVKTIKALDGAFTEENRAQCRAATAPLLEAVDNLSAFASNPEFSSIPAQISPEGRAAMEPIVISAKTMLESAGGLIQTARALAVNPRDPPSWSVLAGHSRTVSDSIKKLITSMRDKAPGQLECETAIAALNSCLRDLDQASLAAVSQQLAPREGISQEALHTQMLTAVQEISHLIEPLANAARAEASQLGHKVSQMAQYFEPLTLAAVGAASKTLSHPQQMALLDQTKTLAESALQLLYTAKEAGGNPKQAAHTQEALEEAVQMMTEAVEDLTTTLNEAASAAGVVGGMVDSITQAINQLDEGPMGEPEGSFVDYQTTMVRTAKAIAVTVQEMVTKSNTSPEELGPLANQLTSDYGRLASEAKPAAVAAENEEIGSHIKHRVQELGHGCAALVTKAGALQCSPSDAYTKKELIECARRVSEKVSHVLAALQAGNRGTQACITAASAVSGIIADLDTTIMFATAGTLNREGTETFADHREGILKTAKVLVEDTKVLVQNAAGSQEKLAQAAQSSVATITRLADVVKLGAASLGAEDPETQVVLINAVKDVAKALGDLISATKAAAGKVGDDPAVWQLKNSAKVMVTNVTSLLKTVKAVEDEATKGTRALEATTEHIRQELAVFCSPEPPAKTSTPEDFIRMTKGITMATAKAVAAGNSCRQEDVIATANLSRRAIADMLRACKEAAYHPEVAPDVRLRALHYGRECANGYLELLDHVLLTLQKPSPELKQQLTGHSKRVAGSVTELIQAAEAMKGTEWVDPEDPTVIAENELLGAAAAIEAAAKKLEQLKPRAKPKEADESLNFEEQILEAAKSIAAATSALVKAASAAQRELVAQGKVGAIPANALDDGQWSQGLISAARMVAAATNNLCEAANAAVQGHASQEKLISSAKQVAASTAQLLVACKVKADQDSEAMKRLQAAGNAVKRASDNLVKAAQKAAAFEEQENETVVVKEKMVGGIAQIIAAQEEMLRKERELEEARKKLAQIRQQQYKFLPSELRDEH
Sequence of UniProt P23229 (P23229 whole entry): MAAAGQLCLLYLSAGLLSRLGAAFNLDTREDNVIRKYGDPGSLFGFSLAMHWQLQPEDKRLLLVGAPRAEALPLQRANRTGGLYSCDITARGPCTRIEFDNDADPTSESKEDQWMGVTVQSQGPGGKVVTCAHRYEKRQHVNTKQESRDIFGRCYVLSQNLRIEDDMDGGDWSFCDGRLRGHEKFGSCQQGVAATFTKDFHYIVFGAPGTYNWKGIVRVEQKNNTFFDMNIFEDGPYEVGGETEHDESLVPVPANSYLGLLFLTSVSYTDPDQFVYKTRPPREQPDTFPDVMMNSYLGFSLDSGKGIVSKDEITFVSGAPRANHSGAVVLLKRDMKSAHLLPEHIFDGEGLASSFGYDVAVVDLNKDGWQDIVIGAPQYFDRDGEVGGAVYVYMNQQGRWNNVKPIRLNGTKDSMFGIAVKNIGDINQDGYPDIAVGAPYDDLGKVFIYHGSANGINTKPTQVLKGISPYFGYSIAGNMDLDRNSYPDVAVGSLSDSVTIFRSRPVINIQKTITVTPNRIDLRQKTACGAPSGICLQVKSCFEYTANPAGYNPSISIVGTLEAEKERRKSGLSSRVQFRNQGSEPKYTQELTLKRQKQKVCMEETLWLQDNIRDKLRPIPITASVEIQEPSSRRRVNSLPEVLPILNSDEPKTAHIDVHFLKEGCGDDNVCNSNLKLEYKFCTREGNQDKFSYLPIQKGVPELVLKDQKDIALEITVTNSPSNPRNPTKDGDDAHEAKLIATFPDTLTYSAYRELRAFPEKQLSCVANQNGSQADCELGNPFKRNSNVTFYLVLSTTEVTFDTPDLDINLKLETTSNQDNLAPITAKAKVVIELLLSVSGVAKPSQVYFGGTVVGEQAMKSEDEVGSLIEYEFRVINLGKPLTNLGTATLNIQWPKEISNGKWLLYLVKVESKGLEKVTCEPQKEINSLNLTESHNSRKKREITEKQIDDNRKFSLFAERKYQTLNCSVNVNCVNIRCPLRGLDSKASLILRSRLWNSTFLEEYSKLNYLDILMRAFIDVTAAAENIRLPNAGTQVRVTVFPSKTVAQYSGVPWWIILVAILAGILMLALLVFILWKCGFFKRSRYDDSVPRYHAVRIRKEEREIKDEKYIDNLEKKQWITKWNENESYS
Sequence of UniProt P25705 (P25705 whole entry): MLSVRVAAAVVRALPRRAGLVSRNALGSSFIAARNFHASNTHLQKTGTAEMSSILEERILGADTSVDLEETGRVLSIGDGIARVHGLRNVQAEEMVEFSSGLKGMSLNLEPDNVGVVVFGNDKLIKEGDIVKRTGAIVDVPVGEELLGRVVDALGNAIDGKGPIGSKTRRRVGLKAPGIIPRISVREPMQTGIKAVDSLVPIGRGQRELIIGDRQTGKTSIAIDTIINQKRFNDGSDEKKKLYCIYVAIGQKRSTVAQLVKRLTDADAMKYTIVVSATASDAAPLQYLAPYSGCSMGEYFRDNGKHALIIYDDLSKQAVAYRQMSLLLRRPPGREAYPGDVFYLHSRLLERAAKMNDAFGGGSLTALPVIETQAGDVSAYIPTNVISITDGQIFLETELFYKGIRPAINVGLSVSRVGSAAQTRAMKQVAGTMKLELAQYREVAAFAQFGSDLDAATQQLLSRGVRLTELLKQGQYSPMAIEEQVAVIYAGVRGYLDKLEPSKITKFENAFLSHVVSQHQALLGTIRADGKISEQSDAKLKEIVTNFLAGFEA
Sequence of UniProt P52272 (P52272 whole entry): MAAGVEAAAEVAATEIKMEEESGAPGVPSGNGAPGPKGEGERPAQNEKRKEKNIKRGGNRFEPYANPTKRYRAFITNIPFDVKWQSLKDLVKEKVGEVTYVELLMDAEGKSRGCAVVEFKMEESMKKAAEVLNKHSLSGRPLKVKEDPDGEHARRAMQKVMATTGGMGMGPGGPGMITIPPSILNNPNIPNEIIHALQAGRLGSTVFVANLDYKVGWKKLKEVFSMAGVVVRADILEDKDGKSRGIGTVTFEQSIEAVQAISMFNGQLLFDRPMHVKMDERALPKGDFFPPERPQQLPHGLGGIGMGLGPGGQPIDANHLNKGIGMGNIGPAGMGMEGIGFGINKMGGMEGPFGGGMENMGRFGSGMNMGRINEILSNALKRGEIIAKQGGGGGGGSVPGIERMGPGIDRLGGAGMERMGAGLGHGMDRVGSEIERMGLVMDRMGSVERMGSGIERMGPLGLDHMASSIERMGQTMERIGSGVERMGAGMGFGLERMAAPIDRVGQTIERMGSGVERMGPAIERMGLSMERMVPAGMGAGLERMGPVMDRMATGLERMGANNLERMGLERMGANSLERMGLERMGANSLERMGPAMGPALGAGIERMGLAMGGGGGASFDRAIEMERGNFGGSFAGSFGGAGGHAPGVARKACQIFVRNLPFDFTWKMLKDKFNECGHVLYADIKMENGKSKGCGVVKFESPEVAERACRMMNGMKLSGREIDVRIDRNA

| Target | lysine labeling ratio R10:1 |
| --- | --- |
| TLN1 (lysine site: K138) (UniProt Q9Y490) | 1.21 (active) |
| ANXA3 (lysine site: K154) (UniProt P12429) | 3.32 |
| PDIA3 (lysine site: K347) (UniProt P30101) | 5.72 |
| UniProt Q14574 (lysine site: K180) | 1.97 (active) |
| IMPDH2 (lysine site: K511) (UniProt P12268) | 3.35 |
| TF (lysine site: K135) (UniProt P02787) | 1.26 (active) |
| TLN1 (lysine site: K875) (UniProt Q9Y490) | 7.4 |
| THBS1 (lysine site: K968) (UniProt P07996) | 1.48 (active) |
| UniProt Q15149 (lysine site: K4270) | 0.968 (active) |
| PRDX1 (lysine site: K199) (UniProt Q06830) | 2.6 |
| KRT18 (lysine site: K426) (UniProt P05783) | 9.55 |
| HSPA9 (lysine site: K121) (UniProt P38646) | 1.51 (active) |
| UniProt Q15149 (lysine site: K3476) | 1.8 (active) |
| ROR2 (lysine site: K97) (UniProt Q01974) | 6.68 |
| FOLR1 (lysine site: K97) (UniProt P15328) | 4.12 |
| CCT6A (lysine site: K199) (UniProt P40227) | 0.593 (active) |
| IGF2R (lysine site: K1230) (UniProt P11717) | 1.74 (active) |
| FLNB (lysine site: K1780) (UniProt O75369) | 2.69 |
| EFNB2 (lysine site: K163) (UniProt P52799) | 1.53 (active) |
| SDC4 (lysine site: K114) (UniProt P31431) | 3.81 |

| Target | lysine labeling ratio R10:1 |
| --- | --- |
| UniProt Q16352 (lysine site: K290) | 1.71 (active) |
| UniProt P05787 (lysine site: K295) | 11.9 |
| F11R (lysine site: K97) (UniProt Q9Y624) | 18.5 |
| ITGA6 (lysine site: K144) (UniProt P23229) | 4.01 |
| STOM (lysine site: K235) (UniProt P27105) | 4.28 |
| UniProt P62333 (lysine site: K298) | 1.53 (active) |
| UniProt P55285 (lysine site: K365) | 0.61 (active) |
| CCT4 (lysine site: K489) (UniProt P50991) | 2.21 |
| UniProt P62280 (lysine site: K32) | 4.32 |
| TKT (lysine site: K310) (UniProt P29401) | 7.45 |
| CACNA2D1 (lysine site: K690) (UniProt P54289) | 3.51 |
| GSN (lysine site: K245) (UniProt P06396) | 4.08 |
| PARK7 (lysine site: K188) (UniProt Q99497) | 1.98 (active) |
| RPS3A (lysine site: K152) (UniProt P61247) | 3.85 |
| UniProt P25705 (lysine site: K230) | 2.24 |
| TSPAN6 (lysine site: K146) (UniProt O43657) | 1.28 (active) |
| IGF1R (lysine site: K887) (UniProt P08069) | 3.44 |
| HNRNPM (lysine site: K651) (UniProt P52272) | 2.28 |
| RPS3A (lysine site: K46) (UniProt P61247) | 3.87 |
| GANAB (lysine site: K269) (UniProt Q14697) | 2.12 |

Source: the supplement of paper PMC11001985
